Results published in PubChem BioAssay (EPA / NIEHS).
Active and inactive are the calls of the source. Rule for the calls: active = hit-call score of the fitted dose curve at least 0.9, where 1 is the maximum; inactive = score below 0.9.

Key:
[1] = read-out: CFLAR gene, CFLAR (gene 8837); assay: LTEA_HepaRG_CFLAR: Life Technologies and Expression Analysis (LTEA) Assay for CFLAR gene using HepaRG (AID 2283455); conditions: mRNA level, 48 h; actives raise or lower the signal
Procedure, shortened: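 Differentiated HepaRG cells in serum-free induction medium were exposed 48 h in duplicate to eight half-log concentrations up to 100 uM in 0.5% DMSO; mRNA measured by TaqMan qRT-PCR, normalized to ACTB, GAPDH, POLR2A; bidirectional fitting versus DMSO.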

[2] = read-out: Forkhead box O1 (FOXO1), FOXO1 (gene 2308); assay: LTEA_HepaRG_FOXO1: Life Technologies and Expression Analysis (LTEA) Assay for Forkhead box O1 (FOXO1) using HepaRG (AID 2283456); conditions: mRNA level, 48 h; actives raise or lower the signal
Procedure, shortened: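 Differentiated HepaRG cells, in serum-free induction medium with 0.5% DMSO, exposed 48 h in duplicate to 8-point half-log series from 100 uM. FOXO1 mRNA measured by TaqMan qRT-PCR, normalized to ACTB, GAPDH, POLR2A; bidirectional fit versus DMSO.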

[3] = CEETOX_H295R_TESTO: CeeTox H295R High-throughput Steroidogenesis Assay for Testosterone (TESTO) (AID 2283457); conditions: actives raise or lower the signal
Procedure, shortened: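 Testosterone secreted into the medium over 48 h by H295R cells (maximum passage 10) was quantified by LC-MS/MS after MTBE extraction. Fitted in both directions against DMSO, with concentrations diluted until MTT viability was ≥70%.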

[4] = read-out: growth arrest and DNA damage 45 (GADD45A), GADD45A (gene 1647); assay: LTEA_HepaRG_GADD45A: Life Technologies and Expression Analysis (LTEA) Assay for growth arrest and DNA damage 45 (GADD45A) using HepaRG (AID 2283458); conditions: mRNA level, 48 h; actives raise or lower the signal
Procedure, shortened: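 Differentiated HepaRG cells exposed 48 h in serum-free induction medium to 8 concentrations, top 100 uM in half-log steps, 0.5% DMSO. GADD45A mRNA quantified by qRT-PCR, normalized to ACTB, GAPDH and POLR2A; bidirectional fit versus DMSO.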

[5] = read-out: Forkhead box O3 (FOXO3), FOXO3 (gene 2309); assay: LTEA_HepaRG_FOXO3: Life Technologies and Expression Analysis (LTEA) Assay for Forkhead box O3 (FOXO3) using HepaRG (AID 2283459); conditions: mRNA level, 48 h; actives raise or lower the signal
Procedure, shortened: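 Differentiated human HepaRG cells, 48 h post-plating, exposed in duplicate for 48 h in serum-free induction medium; 8-point half-log series from 100 uM in 0.5% DMSO. FOXO3 mRNA by TaqMan qRT-PCR, normalized to ACTB/GAPDH/POLR2A; bidirectional fit versus DMSO.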

[6] = read-out: ABC Transporter (ABCB1), ABCB1 (gene 5243); assay: LTEA_HepaRG_ABCB1: Life Technologies and Expression Analysis (LTEA) Assay for ABC Transporter (ABCB1) using HepaRG (AID 2283460); conditions: mRNA level, 48 h; actives raise or lower the signal
Procedure, shortened: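 HepaRG cells exposed in duplicate for 48 h in serum-free induction medium to eight half-log concentrations up to 100 uM in 0.5% DMSO. ABCB1 mRNA quantified by qRT-PCR, normalised to ACTB, GAPDH and POLR2A; fitted bidirectionally versus DMSO.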

[7] = read-out: growth arrest and DNA damage 45 (GADD45B), GADD45B (gene 4616); assay: LTEA_HepaRG_GADD45B: Life Technologies and Expression Analysis (LTEA) Assay for growth arrest and DNA damage 45 (GADD45B) using HepaRG (AID 2283461); conditions: mRNA level, 48 h; actives raise or lower the signal
Procedure, shortened: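 Transcript level quantified by Fluidigm TaqMan qRT-PCR with three housekeeping genes for normalization, analyzed for up- or down-regulation against 0.5% DMSO. HepaRG cultures dosed 48 h at eight half-log concentrations up to 100 uM, duplicates.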

[8] = read-out: ABC Transporter (ABCC3), ABCC3 (gene 8714); assay: LTEA_HepaRG_ABCC3: Life Technologies and Expression Analysis (LTEA) Assay for ABC Transporter (ABCC3) using HepaRG (AID 2283462); conditions: mRNA level, 48 h; actives raise or lower the signal
Procedure, shortened: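 Transcript level by TaqMan qRT-PCR, normalised to three housekeeping genes, fitted in both directions relative to vehicle. Chemicals tested in duplicate at eight half-log concentrations up to 100 uM for 48 h on HepaRG cells (0.5% DMSO).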

[9] = read-out: ABC Transporter (ABCB11), ABCB11 (gene 8647); assay: LTEA_HepaRG_ABCB11: Life Technologies and Expression Analysis (LTEA) Assay for ABC Transporter (ABCB11) using HepaRG (AID 2283463); conditions: mRNA level, 48 h; actives raise or lower the signal
Procedure, shortened: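 Differentiated human HepaRG cells in serum-free induction medium, dosed in duplicate for 48 h. Eight-point half-log series from 100 uM in 0.5% DMSO; ABCB11 mRNA by qRT-PCR, normalized to ACTB, GAPDH, POLR2A, fitted bidirectionally versus DMSO.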

[10] = read-out: ABC Transporter (ABCC2), ABCC2 (gene 1244); assay: LTEA_HepaRG_ABCC2: Life Technologies and Expression Analysis (LTEA) Assay for ABC Transporter (ABCC2) using HepaRG (AID 2283464); conditions: mRNA level, 48 h; actives raise or lower the signal
Procedure, shortened: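 Endpoint is ABCC2 transcript level from qRT-PCR, normalized to three housekeeping genes and fitted bidirectionally relative to DMSO. Human HepaRG cells received test chemical for 48 h at up to 100 uM (8 points, half-log steps, 0.5% DMSO), duplicate wells.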

[11] = read-out: ATP-citrate lyase (ACLY), ACLY (gene 47); assay: LTEA_HepaRG_ACLY: Life Technologies and Expression Analysis (LTEA) Assay for ATP-citrate lyase (ACLY) using HepaRG (AID 2283466); conditions: mRNA level, 48 h; actives raise or lower the signal
Procedure, shortened: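 Differentiated HepaRG cells exposed 48 h in serum-free induction medium to eight half-log concentrations up to 100 uM in 0.5% DMSO, duplicates. Transcript measured by Fluidigm TaqMan qRT-PCR, normalized to ACTB, GAPDH, POLR2A; bidirectional fit versus DMSO.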

[12] = read-out: Peroxisomal acyl-coenzyme A oxidase 1 (ACOX1) gene, ACOX1 (gene 51); assay: LTEA_HepaRG_ACOX1: Life Technologies and Expression Analysis (LTEA) Assay for Peroxisomal acyl-coenzyme A oxidase 1 (ACOX1) gene using HepaRG (AID 2283467); conditions: mRNA level, 48 h; actives raise or lower the signal
Procedure, shortened: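 HepaRG cells, plated 48 h then switched to serum-free induction medium, were exposed in duplicate for 48 h to 8-point half-log concentrations up to 100 uM in 0.5% DMSO. ACOX1 mRNA was measured by qRT-PCR, normalized to ACTB/GAPDH/POLR2A, and fitted bidirectionally versus DMSO.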

[13] = read-out: Alkaline Phosphatase, Placental (ALPP) gene, ALPP (gene 250); assay: LTEA_HepaRG_ALPP: Life Technologies and Expression Analysis (LTEA) Assay for Alkaline Phosphatase, Placental (ALPP) gene using HepaRG (AID 2283468); conditions: mRNA level, 48 h; actives raise or lower the signal
Procedure, shortened: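 ALPP transcript level, measured by qRT-PCR and normalized to three housekeeping genes (ACTB, GAPDH, POLR2A), after 48 h dosing of differentiated HepaRG in serum-free induction medium. Top concentration 100 uM with half-log dilutions (8 points, 0.5% DMSO, duplicates); bidirectional fitting relative to DMSO.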

[14] = read-out: Bcl-2 (BAD) gene, BAD (gene 572); assay: LTEA_HepaRG_BAD: Life Technologies and Expression Analysis (LTEA) Assay for Bcl-2 (BAD) gene using HepaRG (AID 2283469); conditions: mRNA level, 48 h; actives raise or lower the signal
Procedure, shortened: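 Differentiated HepaRG cells were exposed in duplicate in 0.5% DMSO for 48 h to eight-point half-log concentrations up to 100 uM. BAD mRNA was measured by Fluidigm TaqMan qRT-PCR, normalized to ACTB, GAPDH and POLR2A, and fitted bidirectionally against DMSO.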

[15] = read-out: Bcl-2 (BAX) gene, BAX (gene 581); assay: LTEA_HepaRG_BAX: Life Technologies and Expression Analysis (LTEA) Assay for Bcl-2 (BAX) gene using HepaRG (AID 2283470); conditions: mRNA level, 48 h; actives raise or lower the signal
Procedure, shortened: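 Differentiated HepaRG cells exposed 48 h in serum-free induction medium, eight half-log concentrations from 100 uM, in duplicate, 0.5% DMSO vehicle. BAX mRNA by TaqMan qRT-PCR, normalised to ACTB, GAPDH and POLR2A.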

[16] = read-out: Alpha-fetoprotein (AFP) gene, AFP (gene 174); assay: LTEA_HepaRG_AFP: Life Technologies and Expression Analysis (LTEA) Assay for Alpha-fetoprotein (AFP) gene using HepaRG (AID 2283472); conditions: mRNA level, 48 h; actives raise or lower the signal
Procedure, shortened: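 Differentiated human HepaRG cells exposed 48 h in serum-free induction medium, 8-point half-log series from 100 uM in 0.5% DMSO, duplicate. AFP mRNA by qRT-PCR, normalized to ACTB, GAPDH, POLR2A; bidirectional fit vs DMSO.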

[17] = read-out: BCL2L11 (gene 10018); assay: LTEA_HepaRG_BCL2L11: Life Technologies and Expression Analysis (LTEA) Assay for Bcl-2 (BCL2L11) gene using HepaRG (AID 2283473); conditions: mRNA level, 48 h; actives raise or lower the signal
Procedure, shortened: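 BCL2L11 transcript levels are measured by Fluidigm qRT-PCR, normalized to three housekeeping genes. HepaRG cultures were plated 48 h, then treated 48 h with test chemical (top 100 uM, half-log, 0.5% DMSO vehicle); curves were fitted bidirectionally against DMSO.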

[18] = read-out: Apolipoprotein A-V (APOA5) gene, APOA5 (gene 116519); assay: LTEA_HepaRG_APOA5: Life Technologies and Expression Analysis (LTEA) Assay for Apolipoprotein A-V (APOA5) gene using HepaRG (AID 2283474); conditions: mRNA level, 48 h; actives raise or lower the signal
Procedure, shortened: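 APOA5 transcript levels were quantified by qRT-PCR, normalized to three housekeeping genes, after 48 h chemical treatment of HepaRG cells (8 points, 100 uM maximum, half-log steps, 0.5% DMSO). Curves fitted in both directions against vehicle.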

[19] = read-out: Broad substrate specificity ATP-binding cassette transporter ABCG2 (Homo sapiens) (UniProt Q9UNQ0); assay: LTEA_HepaRG_ABCG2: Life Technologies and Expression Analysis (LTEA) Assay for ABC Transporter (ABCG2) using HepaRG (AID 2283465); conditions: mRNA level, 48 h; actives raise or lower the signal
Procedure, shortened: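 Differentiated HepaRG cells were exposed for 48 h in serum-free induction medium to 8 half-log concentrations, top 100 uM, in 0.5% DMSO. ABCG2 mRNA was measured by qRT-PCR, normalized to ACTB, GAPDH and POLR2A, with bidirectional fitting versus DMSO.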

Measured: outcome

Chain of Broad substrate specificity ATP-binding cassette transporter ABCG2 (Homo sapiens) (Q9UNQ0 whole entry, looked up): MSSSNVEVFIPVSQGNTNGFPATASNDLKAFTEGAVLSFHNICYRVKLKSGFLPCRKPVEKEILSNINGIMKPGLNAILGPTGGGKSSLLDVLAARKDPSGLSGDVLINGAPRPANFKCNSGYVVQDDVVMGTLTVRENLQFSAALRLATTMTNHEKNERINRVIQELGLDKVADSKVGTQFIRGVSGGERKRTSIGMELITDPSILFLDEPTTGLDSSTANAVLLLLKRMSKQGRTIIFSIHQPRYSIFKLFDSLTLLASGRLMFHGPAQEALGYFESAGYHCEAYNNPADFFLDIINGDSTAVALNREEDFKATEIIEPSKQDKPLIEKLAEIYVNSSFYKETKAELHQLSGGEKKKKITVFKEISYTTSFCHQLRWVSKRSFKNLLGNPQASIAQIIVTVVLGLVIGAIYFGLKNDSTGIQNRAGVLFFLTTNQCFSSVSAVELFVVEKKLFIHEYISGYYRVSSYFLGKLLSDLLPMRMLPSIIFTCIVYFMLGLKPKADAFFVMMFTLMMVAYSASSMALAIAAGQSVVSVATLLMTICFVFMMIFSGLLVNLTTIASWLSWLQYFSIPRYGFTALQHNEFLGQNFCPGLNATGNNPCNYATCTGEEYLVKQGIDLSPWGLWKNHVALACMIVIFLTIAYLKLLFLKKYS

CCCCOC(=O)c1ccc(O)cc1
not listed: [19]
inactive: all other assays above

CCCCCCCCCC(=O)O
not listed: [3]
inactive: all other assays above

CCCCCCCCCCCCO
not listed: [3]
inactive: all other assays above
